Here are results for 52 compounds from ChEMBL document CHEMBL4808148, “HDAC6 screening dataset using tau-based substrate in an enzymatic assay yields selective inhibitors and activators” (2021).

About 390 (7%) of roughly 5,600 compounds showed an effect of 50% or more. The list comes from a sample in which strong results are over-represented; it also holds similar structures and randomly drawn compounds.

This assay has as its target T1, Protein deacetylase HDAC6 (Homo sapiens) (UniProt Q9UBN7).
T1 sequence (whole entry): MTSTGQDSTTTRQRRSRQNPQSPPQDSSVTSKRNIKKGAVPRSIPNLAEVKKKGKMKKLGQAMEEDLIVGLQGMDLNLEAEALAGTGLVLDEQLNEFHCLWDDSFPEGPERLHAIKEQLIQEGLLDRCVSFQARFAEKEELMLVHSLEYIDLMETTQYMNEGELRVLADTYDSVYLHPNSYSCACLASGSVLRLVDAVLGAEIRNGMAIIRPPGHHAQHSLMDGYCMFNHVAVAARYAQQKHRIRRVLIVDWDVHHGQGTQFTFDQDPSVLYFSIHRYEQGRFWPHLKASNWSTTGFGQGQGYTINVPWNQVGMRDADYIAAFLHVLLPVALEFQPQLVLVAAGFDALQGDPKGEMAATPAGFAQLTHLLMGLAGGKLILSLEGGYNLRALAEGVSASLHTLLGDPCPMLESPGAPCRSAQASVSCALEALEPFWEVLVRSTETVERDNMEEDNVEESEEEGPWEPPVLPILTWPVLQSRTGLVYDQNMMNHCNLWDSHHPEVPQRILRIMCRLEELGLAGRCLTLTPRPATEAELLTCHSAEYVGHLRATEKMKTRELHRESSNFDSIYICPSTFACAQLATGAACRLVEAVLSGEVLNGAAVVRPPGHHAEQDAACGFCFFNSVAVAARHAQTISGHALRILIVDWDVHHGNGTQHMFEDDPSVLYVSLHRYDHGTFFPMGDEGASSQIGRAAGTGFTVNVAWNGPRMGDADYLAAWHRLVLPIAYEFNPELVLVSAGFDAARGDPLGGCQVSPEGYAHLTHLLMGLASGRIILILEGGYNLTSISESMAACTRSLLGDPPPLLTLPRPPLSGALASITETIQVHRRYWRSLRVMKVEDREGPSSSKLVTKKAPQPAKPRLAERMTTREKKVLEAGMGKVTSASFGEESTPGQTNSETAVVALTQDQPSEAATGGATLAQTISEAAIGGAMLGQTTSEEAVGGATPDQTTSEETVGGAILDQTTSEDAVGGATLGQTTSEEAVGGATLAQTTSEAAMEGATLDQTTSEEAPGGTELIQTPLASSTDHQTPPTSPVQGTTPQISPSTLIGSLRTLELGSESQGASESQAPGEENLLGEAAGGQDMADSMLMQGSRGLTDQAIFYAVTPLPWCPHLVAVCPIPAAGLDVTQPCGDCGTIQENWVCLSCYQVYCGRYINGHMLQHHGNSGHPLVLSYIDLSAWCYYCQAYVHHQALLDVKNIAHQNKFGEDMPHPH
The note with it: at 10 µM.
Take `O=C(NC1Cc2ccccc2N(C[C@@H](O)CO)C1=O)c1cc2cc(Cl)sc2[nH]1` (some centres not stated): the inhibition was -2.31%.

`O=C(O)CC(O)C(=O)O` (configuration not stated): the inhibition was 3.05%.

For the compound `O=C1NC(=O)/C(=C/c2ccc(-c3ccc(F)cc3O)o2)S1`, the inhibition was 90.4%.

`CCc1nc2ccc(Cl)cn2c1C(=O)NCc1ccc(N2CCC(c3ccc(OC(F)(F)F)cc3)CC2)cc1`: the inhibition turned out to be 6.99%.

`COc1ccc([C@@H]2CC(=O)c3c(O)cc(O[C@@H]4O[C@H](CO[C@@H]5O[C@@H](C)[C@H](O)[C@@H](O)[C@H]5O)[C@@H](O)[C@H](O)[C@H]4O)cc3O2)cc1O`: the inhibition came out at 14.3%.

For the compound `COc1cc(C(=O)O)ccc1NC(=O)[C@@H]1N[C@@H](CC(C)(C)C)[C@](C#N)(c2ccc(Cl)cc2F)[C@H]1c1cccc(Cl)c1F`, the inhibition was 11.2%.

For `CN(C)c1ccc2c(c1)Sc1cc(N(C)C)ccc1N2`, the inhibition is 66.8%.

For `CN(C)CCC=C1c2ccccc2C=Cc2ccccc21`, the inhibition stood at 63.9%.

As to `Cc1csc(-c2nnc(Nc3ccc(Oc4ncccc4-c4ccnc(N)n4)cc3)c3ccccc23)c1`, the inhibition is 72.1%.

As to `O=C(NO)c1ccc2[nH]c(=O)c(CCCc3ccccc3)nc2c1`, the inhibition is 99.2%.

In the case of `O=C(c1ccc(-c2ccc(Cl)cc2)o1)N(Cc1ccccn1)c1ccc(N2CCNCC2)cc1`, the inhibition worked out at 9.26%.

As for `CCS(=O)(=O)CCn1c([N+](=O)[O-])cnc1C`, the inhibition came to -4.7%.

As for `COc1ccc(O)cc1`, the inhibition is 19.4%.

Turning to `COc1cc2ncnc(Nc3cccc(Br)c3)c2cc1OC`, the inhibition is 16.9%.

For the compound `CN(Cc1ccc(C(C)(C)C)cc1)Cc1cccc2ccccc12`, the inhibition was 2.21%.

On to `COC(=O)N[C@H](C(=O)N1CCC[C@H]1C(=O)Nc1ccc([C@@H]2CC[C@@H](c3ccc(NC(=O)[C@@H]4CCCN4C(=O)[C@@H](NC(=O)OC)C(C)C)cc3)N2c2ccc(C(C)(C)C)cc2)cc1)C(C)C`, for which the inhibition is 18.8%.

In the case of `COc1cc(C)c2c(Oc3cccc(C(F)(F)F)c3)c(OC)cc(NC(C)CCCN)c2n1` (configuration not stated), the inhibition was 19.9%.

Regarding `COc1cc2c(=O)c(-c3ccc(O)cc3)coc2cc1O`, the inhibition was 98.7%.

`Nc1nc(Nc2ccc(S(N)(=O)=O)cc2)nn1C(=O)c1c(F)cccc1F`: the inhibition amounted to 38.5%.

Regarding `COCC(O)Cn1ccnc1[N+](=O)[O-]` (configuration not stated), the inhibition turned out to be 2.38%.

Regarding `CS(=O)(=O)c1ccc([C@@H](CC2CCCC2)C(=O)Nc2nccs2)cc1`, the inhibition was determined as -9.75%.

Turning to `O=C1Cc2cc(CCN3CCN(c4nsc5ccccc45)CC3)c(Cl)cc2N1`, the inhibition came to 11.8%.

Regarding `CC(C)n1nc(C#Cc2ccccc2)c2c(N)ncnc21`, the inhibition was determined as 19%.

Consider `C=CC(=O)Nc1cccc(Oc2nc(Nc3ccc(N4CCN(C)CC4)cc3)nc3ccsc23)c1`, for which the inhibition came to 14.3%.

On to `CC(=O)Nc1ccc(C(=O)Nc2ccccc2N)cc1`, for which the inhibition turned out to be -0.35%.

As for `O=C(O)C(=O)Cc1c[nH]c2ccccc12`, the inhibition came out at 20.3%.

Turning to `CCOC(=O)C1=C(C)NC(=S)NC1c1cccc(O)c1` (configuration not stated), the inhibition is 7.87%.

Turning to `CC(C)c1cc(-c2n[nH]c(=O)n2-c2ccc3c(ccn3C)c2)c(O)cc1O`, the inhibition was 29.4%.

Turning to `C=CCOc1ccc(CC(=O)O)cc1Cl`, the inhibition is 9.47%.

For `CCN(CC)C(=S)S`, the inhibition is 13.4%.

`O=S(=O)(O)c1ccc2[nH]c(-c3ccccc3)nc2c1`: the inhibition came to 84.1%.

`COC(=O)c1ccccc1O`: the inhibition was determined as 25.3%.

As for `[K+]`, the inhibition was determined as 17.5%.

`O=C(C1CC1)N1CC[C@@H](Cc2n[nH]c(=O)n2-c2ccc(-c3ccc4occc4c3)cc2)C1`: the inhibition is 39.2%.

On to `CC1(C)CN2C(CS/C(=N\C3CCCCC3)NC3CCCCC3)=CSC2=N1`, for which the inhibition was 12.2%.

`CCc1c(-c2ccccc2)c(-c2ccccc2)nn1-c1ccccc1-c1cccc(OCC(=O)O)c1`: the inhibition is 10.2%.

As to `Cc1cc2nc3ccc(N(C)C)cc3[s+]c2cc1N`, the inhibition amounted to 60.9%.

Consider `CC(C)c1onc(-c2c(Cl)cccc2Cl)c1COc1ccc(/C=C/c2cccc(C(=O)O)c2)c(Cl)c1`, for which the inhibition was found to be 3.22%.

Regarding `C[C@]1(O)C[C@@H](c2nc(-c3ccc4ccc(-c5ccccc5)nc4c3)c3c(N)nccn32)C1`, the inhibition is 29.4%.

Consider `Nc1nc(-c2nn(Cc3ccccc3F)c3ncccc23)ncc1C1CC1`, for which the inhibition was 34.9%.

For `CS(=O)(=O)N1CCN(Cc2cc3nc(-c4cccc5[nH]ncc45)nc(N4CCOCC4)c3s2)CC1`, the inhibition came to 11.1%.

As for `Nc1nc2cc(-c3ccc4ncc(C(=O)N5CCOCC5)n4c3)ccc2o1`, the inhibition is 17.8%.

Turning to `CCOC(=O)Nc1ccc2c(c1)N(C(=O)CN(CC)CC)c1ccccc1CC2`, the inhibition turned out to be 18.9%.

On to `O=C1c2cccc(O)c2C(=O)c2c(O)cccc21`, for which the inhibition worked out at 55.5%.

Consider `O=C(O)CCc1cc(I)c(Oc2ccc(O)cc2)c(I)c1`, for which the inhibition was -9.91%.

With `O=c1n(CC2CO2)c(=O)n(CC2CO2)c(=O)n1CC1CO1` (configuration not stated), the inhibition was 21.5%.

Take `Nc1nc(Nc2ccccc2)nc2c1ncn2[C@@H]1O[C@H](CO)[C@@H](O)[C@H]1O`: the inhibition amounted to -2.75%.

Take `N=C(N)NCCC[C@H](NC(=O)c1sccc1NS(=O)(=O)c1cccc2nsnc12)C(=O)O`: the inhibition stood at -2.5%.

`O=C(O)COc1cccc(-c2ocnc2-c2nc(-c3ccccc3)c(-c3ccccc3)o2)c1`: the inhibition is -1.23%.

As for `Cc1ccc(C(=O)Cn2c3c(sc2=N)CCCC3)cc1`, the inhibition came out at 102%.

Turning to `O=C(O)Cc1sc(-c2ccccc2)nc1-c1ccc(Cl)cc1`, the inhibition was found to be -4.01%.

With `Cc1ncc(C[n+]2csc(CCO)c2C)c(N)n1`, the inhibition was 53%.

By inhibition is commonly meant the change of the read-out against control, counted positive when it falls.
